Compound activity from PubChem.
L3MBTL1 block – inhibitors of human L3MBTL1; Q9Y468; AlphaScreen L3MBTL1–H3K9me1 peptide binding; Potency, µM (highest dose often 57.1 µM), inactives show at the top dose activity, negative = inhibition, actives largely listed as inhibitors; 0.66% of 230,000 active; AID 485360; also: nearly all actives have a fitted effect of over 60% in size
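First, the protein-peptide complex forms for 30 min at room temperature (L3MBTL1 50 nM, biotinylated H3K9me1 peptide 75 nM). Next, compounds are pin-transferred and incubated 30 min. Finally, AlphaScreen beads are added and read after 30 min.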
APE1 inh – blocks human APE1 abasic DNA cleavage. recombinant APE1, TAMRA/BHQ-2 abasic DNA cleavage fluorescence. P27695. 0.35% of 350,000 active. Potency, µM (highest dose often 65.8 µM), for inactives: at the top dose activity change, negative = inhibition, actives largely listed as inhibitors;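 also: plate controls were vehicle for no effect and reference inhibitor for full effect; nearly all actives have a fitted effect of over 55% in size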
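APE1 at 0.75 nM final was preincubated with compound 15 min at room temperature, then 50 nM double-stranded THF abasic-site substrate (5'-TAMRA/3'-BHQ-2) was added. Fluorescence (ex 525/em 598 nm) was read kinetically; third-minus-first read gave activity.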
RECQ1 inh-1 – RECQ1 (human) helicase inhibition. AID 2549. Potency, µM (doses to about 57.3 µM), for the others: top-dose activity, negative = inhibition, usual class: inhibitors. RECQ1 DNA unwinding, red fluorescence kinetic read. 0.54% of 240,000 active. P46063;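 also: plate controls were vehicle for no effect and no enzyme for full effect; nearly all actives have a fitted effect of over 30% in size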
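RECQ1T1 50 nM; forked duplex (20 bp + 30-nt ss tails) 200 nM, ATP 2 mM final; pH 8.0, 2 mM MgCl2, 2.5 ug/ml poly(dI-dC); 15 min compound preincubation; discontinuous kinetic read over 2 h at RT.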
BLM inh – inhibitors of human Bloom syndrome helicase BLM. P54132. AID 2528. recombinant BLM DNA unwinding, fluorescence dequenching. Potency, µM (top dose mostly 56.1 µM), for inactives: at the highest dose activity change, negative = inhibition, usual class: inhibitors. 0.2% of 350,000 active;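 also: plate controls were vehicle for no effect and no enzyme for full effect; nearly all actives have a fitted effect of over 35% in size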
GCN5L2 inh – blocks human GCN5L2 histone acetyltransferase; GCN5L2 HAT assay, ThioGlo1 CoA-SH fluorescence; Potency, µM (highest dose often 58.9 µM), without a hit: top-dose activity change, negative = inhibition, hits mostly inhibitors; 0.21% of 390,000 active; AID 504327
Target sequence (Q92830 whole entry, looked up): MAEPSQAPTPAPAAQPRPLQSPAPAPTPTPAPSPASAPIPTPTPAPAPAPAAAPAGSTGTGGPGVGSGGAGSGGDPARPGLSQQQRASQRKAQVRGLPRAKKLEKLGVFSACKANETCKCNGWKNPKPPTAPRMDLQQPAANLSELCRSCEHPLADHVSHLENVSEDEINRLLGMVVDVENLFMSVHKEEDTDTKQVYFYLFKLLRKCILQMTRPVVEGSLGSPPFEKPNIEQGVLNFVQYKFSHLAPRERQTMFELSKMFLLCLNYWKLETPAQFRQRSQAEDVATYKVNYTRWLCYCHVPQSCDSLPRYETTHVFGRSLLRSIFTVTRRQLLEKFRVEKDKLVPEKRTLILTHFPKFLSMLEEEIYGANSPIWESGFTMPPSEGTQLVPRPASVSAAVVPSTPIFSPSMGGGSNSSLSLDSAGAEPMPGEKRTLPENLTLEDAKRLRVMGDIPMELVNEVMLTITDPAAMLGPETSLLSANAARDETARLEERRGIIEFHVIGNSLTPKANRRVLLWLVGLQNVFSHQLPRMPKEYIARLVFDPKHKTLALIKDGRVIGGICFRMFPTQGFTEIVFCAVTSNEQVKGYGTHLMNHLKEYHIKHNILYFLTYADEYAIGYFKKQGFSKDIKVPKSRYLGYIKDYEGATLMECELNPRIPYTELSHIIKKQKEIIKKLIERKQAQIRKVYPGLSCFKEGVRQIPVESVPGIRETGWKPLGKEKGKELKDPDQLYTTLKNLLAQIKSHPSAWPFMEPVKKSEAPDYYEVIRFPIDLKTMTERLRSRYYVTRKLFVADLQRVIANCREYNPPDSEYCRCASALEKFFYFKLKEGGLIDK
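GCN5L2 (20nM final) in 50mM HEPES, 0.1mM EDTA pH 7.5, 0.01% Tween-20 was preincubated 15 min at room temperature with compound, then given ThioGlo1 (50uM), H3(1-25) peptide (75uM) and acetyl-CoA (70uM); CoA-thiol fluorescence (Ex340/Em540) was read at 0 and 20 min.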
JMJD2E inh – blocks human JMJD2E demethylase activity; B2RXH2; JMJD2E catalytic domain, FDH-coupled NADH fluorescence (FDH is formaldehyde dehydrogenase); Potency, µM (titrated, usually from 57.1 µM), inactives show at the highest dose activity change, negative = inhibition, hits mostly inhibitors; 1.6% of 230,000 active; active = well fitted inhibition curve with a large enough effect, not every such curve was filed as active; inconclusive = small, poorly fitted or top-dose-only effect, or another doubt; inactive = no such curve, though single readings can be large or run the other way;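 also: 0% = wells with enzyme and -100% = buffer wells without enzyme; nearly all actives have a fitted effect of over 50% in size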
RECQ1 inh conf – confirmation of human RECQ1 helicase inhibitors; 28% of 610 active; RECQ1 helicase DNA unwinding, fluorescence; AID 2708; Potency, µM (series often up to 229 µM), for inactives: at the highest dose activity change, negative = inhibition, most hits filed as inhibitors; shares compounds with RECQ1 inh-1; also: nearly all actives have a fitted effect of over 45% in size
ADP FP counter – ADP displacement flagged in RECQ1 inhibitor counter-screen. Potency, µM (top dose mostly 228 µM), without a hit: at the highest dose activity change, negative = inhibition, most hits filed as inhibitors. shares compounds with RECQ1 inh-1. 27% of 530 active. ADP fluorescence polarization displacement counterscreen; also: nearly all actives have a fitted effect of over 45% in size
RECQ1 inh-2 – RECQ1 helicase inhibition confirmed, round 2 | Potency, µM (titrated, usually from 119 µM), for inactives: at the highest dose activity, negative = inhibition, usual class: inhibitors | recombinant RECQ1 DNA unwinding, red fluorescence | shares compounds with RECQ1 inh-1 | 15% of 1,100 active | AID 504841; also: nearly all actives have a fitted effect of over 50% in size
Active calls of the source: *; i = inactive; ? = inconclusive; . = no result given; [ ] = remark or other dose. The sample as a whole holds a higher share of hits than the screen did. Unless noted, calls follow the shape of the dose curve; as a rule, active = well fitted curve in the direction sought with a large enough effect; inconclusive = small, poorly fitted or top-dose-only effect, or another doubt; inactive = no such curve, though single readings can be large; an effect the other way counts as inactive or inconclusive. Unless noted, % is scaled to controls: 0 for no effect and ±100 for the full control effect; potency is read from the fitted curve at half-maximal effect.

SMILES | L3MBTL1 block | APE1 inh | RECQ1 inh-1 | BLM inh | GCN5L2 inh | JMJD2E inh | others
O=C(NN=C1CCN(Cc2ccccc2)CC1)c1ccccc1O | . | 0% | i | -1% | -12% | ?
Cc1ccc(OCC(=O)N/N=C\c2ccc(C)o2)c(C)c1 | -2% | 8% | ? | -7% | -10% | 2%
CC(C)c1nnc(NC(=O)c2ccc(N3C(=O)CCC3=O)cc2)s1 | 8% | -4% | 5% | 0% | 6% | -1%
Cc1sc2ncnc(N3CCC(C(=O)N(CC(C)C)c4nc5ccccc5s4)CC3)c2c1C | -5% | 12% | . | . | -2% | .
CC12CCC3C(CC3(C)C)C(C)(CCC1=O)O2 (centres undefined) | . | 2% | i | -9% | 0% | -5%
Cc1cc(=O)[nH]c(SCC(=O)/C=C2\N(C)c3ccccc3C2(C)C)n1 | -2% | -11% | 32µM* | 1% | -4% | ? | RECQ1 inh-2=-50%
COc1ccc2nc(NC(=O)c3cc(=O)c4cc(C)c(C)cc4o3)sc2c1 | . | . | . | 2% | 1% | .
CC1(C)N=C(c2ccc(Cl)cc2)C(=O)N1 | -1% | -1% | 35µM* | 1% | 13% | 4% | RECQ1 inh-2=?
C=CCn1c(O)c(N=NC(=O)CNC(=O)/C=C/c2ccco2)c2ccccc21 | ? | ? | ? | ? | -14% | -4% | RECQ1 inh-2=?
COc1cccc(CN2CC34CC(c5ccc(C(C)=O)cc5)C(CC3S2(=O)=O)O4)c1 (centres undefined) | . | 11% | -1% | 5% | . | .
CN(C)C(CNC(=O)CCc1nc2sc3c(c2c(=O)[nH]1)CCCC3)c1ccccc1 (centres undefined) | -13% | -7% | . | . | -2% | .
C#CCOn1c(-n2nc(C)cc2C)nc2ccccc2c1=O | . | 0% | . | -6% | -4% | .
Cc1ccc(-c2csc3nnc(SCC(=O)Nc4nsc(-c5ccccc5)n4)n23)cc1 | . | -1% | -13% | -10% | . | -9%
CCOc1ccc2oc(=O)cc(CN3CCN(c4ccc(OC)cc4)CC3)c2c1 | . | . | . | -3% | -8% | .
COc1cc(NC(=O)Cn2nc(C(F)(F)F)c3c2CCCC3)cc(OC)c1OC | . | -2% | -6% | -4% | -4% | 2%
Cc1ccc(Nc2nc(Nc3ccc(Cl)cc3)nc(N3CCOCC3)n2)cc1 | . | . | . | . | . | . | RECQ1 inh conf=-15%[69.1 µM]
CCN1/C(=C/c2ccc3ccccc3[n+]2CCCS(=O)(=O)[O-])C=Cc2cc(C)ccc21 | . | 36% | . | -3% | 4% | .
Cc1cc(C(=O)N2CCN(S(=O)(=O)c3ccccc3C#N)CC2)c(C)o1 | -3% | 24% | . | . | 0% | .
CCn1c(-c2ccc(C)cc2)n[nH]c1=S | . | 1% | -5% | 0% | -3% | -15%
Cc1ccsc1CNc1ncnc2ccc(-c3c(C)noc3C)cc12 | 0% | ? | -5% | -6% | 1% | .
Cc1ccc(Nc2nnc(SCC(=O)NC(Cc3c[nH]c4ccccc34)C(=O)O)s2)cc1 (centres undefined) | -6% | -4% | i | -2% | -1% | -11% | RECQ1 inh conf=-3%;ADP FP counter=13%
O=C(Cn1cnc2cc([N+](=O)[O-])ccc2c1=O)NC(c1ccccc1)c1ccccc1 | -4% | 12% | ? | -7% | -5% | -10% | RECQ1 inh-2=-5%
CCOC(=O)Nc1ccc(OCc2nnc3c4ccccc4c(C)nn23)cc1 | 2% | 2% | -7% | -4% | -1% | -4%
COc1cc(-c2nc3n(n2)C(c2ccncc2)C2=C(CCCC2=O)N3)cc(OC)c1OC (centres undefined) | . | 22% | 28µM* | -4% | -2% | 1% | RECQ1 inh-2=1%
CC(NC(=O)C(=O)NCCN1CCN(C(=O)c2ccccc2Br)CC1)c1ccccc1 (centres undefined) | . | 3% | . | -7% | -5% | .
SMILES | L3MBTL1 block | APE1 inh | RECQ1 inh-1 | BLM inh | GCN5L2 inh | JMJD2E inh | others
Cc1ccc(NC2=Nc3ccccc3N3C2=Nc2c(c(C)nn2-c2ccccc2)C3c2ccc(O)c(O)c2)cc1 (centres undefined) | 6% | 0% | 32µM* | -14% | -8% | 28µM* | RECQ1 inh-2=?
CC(C)CNC(=O)COC(=O)C1c2ccccc2Oc2ccccc21 | . | -9% | . | 1% | -11% | .
Oc1ccc(C2CNCCc3c2cc(O)c(O)c3Cl)cc1 (centres undefined) | -5% | -4% | 22µM* | -21% | -7% | ? | RECQ1 inh conf=?;ADP FP counter=45µM*
Cc1c2c(=O)n(-c3nc4ccccc4s3)nc-2cc(O)n1Cc1ccccc1 | . | ? | 22µM* | 16µM* | ? | ? | RECQ1 inh conf=45µM*;ADP FP counter=48%[91.9 µM];RECQ1 inh-2=-6%
CCc1sc(C(C2C(=O)CC(C)(C)CC2=O)C2C(=O)CC(C)(C)CC2=O)cc1[N+](=O)[O-] | -1% | -7% | 3.2µM* | -4% | -3% | -18% | RECQ1 inh-2=-12%
Cc1ccc(S(=O)(=O)NC2=NCN(CCOC(=O)c3ccccc3)CN2)cc1 | . | 3% | 32µM* | 3% | 0% | 0% | RECQ1 inh-2=1%
COC(Cn1c2c(c3cc(C)ccc31)CCCC2NCc1ccccc1)OC (centres undefined) | -30% | -1% | -1% | -1% | -3% | -11%
O=C(CCCN1C(=O)/C(=C\c2cccs2)SC1=S)NNC(=O)c1cccnc1 | -26% | -5% | 2.8µM* | 0% | -14% | 1% | RECQ1 inh conf=?;ADP FP counter=3%[91.9 µM]
CCCCN(C(=O)Cn1ncc(Cl)c(Cl)c1=O)c1c(N)n(CC(C)C)c(=O)[nH]c1=O | -29% | -5% | 28µM* | -18% | ? | -3% | RECQ1 inh-2=?
CCc1ccc([C@H]2C(C(=O)O)=C[C@@H](CC3CCCC3)N2S(=O)(=O)c2ccc(C)cc2)cc1 | -9% | 5% | . | . | -27% | .
CCC(=O)n1nc(NCc2ccccc2OC)nc1NCc1ccccc1OC | -5% | -11% | -20% | -11% | -11% | 6%
